# Screens: PubChem BioAssay, several laboratories
# An excerpt weighted towards active compounds, which were near 3.1% of everything screened.
# ATG4B inhibitor: blocks human ATG4B protease cleavage of LC3 substrate. Q9Y4P1. ATG4B cleavage of LC3-PLA2, NBD-HPC fluorescence, 1 h. inhibition, % at 8.33 µM. 0.51% of 340,000 active. AID 504462; in the data active = inhibition above about 40%
# PREPL inh: inhibits the human prolyl oligopeptidase-like enzyme. Q4J6C6. recombinant PREPL, fluorescence polarization activity-based probe. inhibition, % at 5.96 µM. 0.68% of 320,000 active. AID 2751; in the data active = inhibition above about 43%;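 note: 0% = enzyme with DMSO and 100% = wells lacking enzyme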
# Target sequence (Q4J6C6 whole entry, looked up): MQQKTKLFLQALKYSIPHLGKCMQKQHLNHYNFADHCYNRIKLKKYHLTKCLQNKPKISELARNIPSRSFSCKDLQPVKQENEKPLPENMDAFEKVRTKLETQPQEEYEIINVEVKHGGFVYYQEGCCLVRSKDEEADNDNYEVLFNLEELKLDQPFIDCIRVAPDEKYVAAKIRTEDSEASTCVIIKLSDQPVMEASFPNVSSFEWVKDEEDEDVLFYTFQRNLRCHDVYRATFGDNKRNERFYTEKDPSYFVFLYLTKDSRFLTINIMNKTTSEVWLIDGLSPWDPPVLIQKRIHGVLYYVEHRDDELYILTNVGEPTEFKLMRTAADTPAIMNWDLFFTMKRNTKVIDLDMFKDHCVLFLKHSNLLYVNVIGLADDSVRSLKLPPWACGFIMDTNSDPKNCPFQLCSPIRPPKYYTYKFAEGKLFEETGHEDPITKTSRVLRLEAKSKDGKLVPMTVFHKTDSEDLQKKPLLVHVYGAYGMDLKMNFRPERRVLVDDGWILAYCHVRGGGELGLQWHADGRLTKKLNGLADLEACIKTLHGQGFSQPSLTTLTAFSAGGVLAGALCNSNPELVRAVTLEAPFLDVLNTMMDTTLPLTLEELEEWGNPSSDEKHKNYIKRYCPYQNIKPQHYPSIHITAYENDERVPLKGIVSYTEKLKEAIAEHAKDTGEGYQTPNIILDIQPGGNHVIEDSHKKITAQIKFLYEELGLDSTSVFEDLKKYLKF
# MEKK2 mut-MEK5: signal of MEK5 binding to mutant human MEKK2 PB1 domain. percent response, % at 10 µM. AID 1530. bead flow cytometry, Alexa488-MEK5 binding to MEKK2 mutant. 0.35% of 290,000 active; in the data active = percent response above about 24%, passing the limit was not always enough
# MEKK3 PB1 HTS: MEKK3-MEK5 PB1 interaction, increase or decrease; bead-based flow cytometry, Alexa488-MEK5 binding to MEKK3; actives lie on both sides; 0 = blocked by unlabeled MEK5, 100 = vehicle; 1.4% of 290,000 active; binding response (% of control), % at 10 µM;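 active = binding response more than 3 SD above or below the average of its plate-row segment, actives on both sides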;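 note: Alexa488 bead fluorescence after subtracting the streptavidin-only scavenger bead signal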
# MEKK2wt PB1 HTS: raises or lowers MEK5 binding to wildtype human MEKK2 PB1 domain; Q9Y2U5; bead flow cytometry, Alexa488-MEK5 binding to MEKK2 WT; actives lie on both sides; binding response (% of control), % at 10 µM; 1.1% of 290,000 active; in the data active = binding response below about 67% or above about 130%
# UBC13 inh: human UBC13 polyubiquitination inhibition; inhibition, % at 20 µM; P61088; 0.47% of 330,000 active; UBC13 polyubiquitin chain formation, TR-FRET; AID 485273; in the data active = inhibition above about 45%, passing the limit was not always enough
# * hit, by the source's call; nt = no result given; [ ] = dose if it differs, or a comment.
SMILES,ATG4B inhibitor,PREPL inh,MEKK2 mut-MEK5,MEKK3 PB1 HTS,MEKK2wt PB1 HTS,UBC13 inh
Cc1cc2c(cc1C)CSC(c1ccccc1O)SC2,-0.5,1.6,-3.0,103.0,92.0,-1.2
CC[C@H](C)[C@@H](NC(=O)O[C@@H]1C(=O)c2cc(Br)ccc2O[C@H]1c1ccc2c(c1)OCO2)C(=O)OC,nt,nt,-4.0,78.0*[inhibitor],95.0,nt
COc1ccc(/C(C)=N/NC2=NCCN2)cc1Cl,-7.6,nt,7.0,102.0,116.0,14.4
CCN1/C(=C\C=C(C(C)=O)C(C)=O)Sc2ccccc21,6.8,-4.8,-12.0,95.0,87.0,-429.4
O=C(CN1C(=O)c2ccccc2S1(=O)=O)NCc1ccc(F)cc1,-1.6,3.4,-6.0,72.0*[inhibitor],94.0,-2.2
Cn1c(N)c(C(=O)COC(=O)/C=C/c2ccccc2)c(=O)n(C)c1=O,-7.6,24.0,nt,nt,nt,-16.3
O=C(O)CC1(CC(=O)NCc2ccncc2)CCCCC1,0.6,-2.0,-3.0,101.0,100.0,3.0
COc1ccc(C(=O)OCC(=O)c2ccccc2)cc1S(=O)(=O)N1CCOCC1,3.3,7.2,-3.0,94.0,95.0,-0.9
Cc1cc(C)c(O)c(-c2n[nH]c3c2C(c2cccc(O)c2)N(Cc2ccco2)C3=O)c1 (stereo unspecified),-16.0,13.6,-7.0,94.0,87.0,-1.3
OC(COc1ccc(OCC(O)CN2CCCCC2)cc1)CN1CCCCC1 (stereo unspecified),3.3,19.4,-3.0,97.0,97.0,-2.4
CCCCCC(=O)Nc1cc(S(=O)(=O)O)cc2cc(S(=O)(=O)O)cc(O)c12,43.0*,nt,nt,nt,nt,nt
Cc1c(C)n(C)c2ccc(C(=O)NCCCN(C)C3CCCCC3)cc12,2.1,28.6,12.0,101.0,145.0*,8.1
O=[N+]([O-])c1ccc(/C=C/c2ccncc2)cc1,-7.9,-17.8,8.0,99.0,-2.0*[inhibitor],nt
CC1CCN(Cc2ccc(-c3nnn(CC(=O)Nc4ccccc4Cl)n3)cc2)CC1,4.0,-15.8,-3.0,103.0,108.0,11.3
Cc1ccc(C2Nc3ccccc3NC3=C2C(=O)OC(C)C3)cc1 (stereo unspecified),4.7,6.6,-1.0,108.0,100.0,4.2
Cc1cc(N2CCCC2)c(C)cc1C=O,-3.2,20.7,-6.0,95.0,-46.0*,-2.4
CCNc1nc(-c2cc(C)n(Cc3ccco3)c2C)cs1,-6.0,19.6,-29.0,79.0,-21.0*,-7.8
CCN(CC)C(=O)CN1CCC(c2nc3cc(C)c(C)cc3[nH]2)CC1,0.7,-0.7,7.0,105.0,107.0,-8.4
Cc1ccc(NC(=O)c2cnc(SCC(=O)NCC3CCCO3)n(C)c2=O)cc1C (stereo unspecified),1.0,2.0,nt,nt,nt,71.5*
Clc1ccc2nc(CN3CCCc4ccccc43)cn2c1,15.8,66.8*,-1.0,93.0,97.0,4.2
COc1ccc(NC(=O)C2CC(=O)N=C(N)S2)cc1 (stereo unspecified),1.9,2.7,2.0,98.0,-11.0*,-8.5
CCN(C(=O)COC(=O)c1cc(=O)c2ccccc2o1)c1c(N)n(Cc2ccccc2)c(=O)[nH]c1=O,-2.7,-3.0,nt,nt,nt,-2.9
Cc1cc(C)cc(C(=O)NCC(=O)OCC(=O)NCc2ccco2)c1,3.6,-4.1,-11.0,101.0,96.0,4.1
O=C(C(=O)N(Cc1ccccc1)Cc1ccccc1)c1c(-c2ccccc2)[nH]c2ccccc12,-12.4,nt,nt,nt,nt,nt
O=C(NNC(=O)c1cccnc1SCc1cccc([N+](=O)[O-])c1)c1ccccn1,0.4,10.2,-1.0,134.0*,106.0,17.6
SMILES,ATG4B inhibitor,PREPL inh,MEKK2 mut-MEK5,MEKK3 PB1 HTS,MEKK2wt PB1 HTS,UBC13 inh
CCCCc1ccc(NC(=S)Nc2ccc(Nc3ccc(OC)cc3)cc2)cc1,-0.7,46.6*,10.0,104.0,129.0,-6.2
CCOC(=O)Cc1csc(NC(=S)NC(=O)C(C)(C)C)n1,-5.5,3.1,1.0,134.0*,107.0,7.4
CCOC(=O)CN1C(=O)N[C@@H](c2cccc(F)c2)C(C(=O)OC)=C1C,-2.0,12.3,-2.0,101.0,102.0,6.4
COCCn1nnnc1C(c1cccs1)N1CCN(c2cc(C)ccc2C)CC1 (stereo unspecified),2.2,-6.8,-6.0,84.0,87.0,-4.6
Oc1c(Cl)cc(Cl)cc1Sc1cc(Cl)cc(Cl)c1O,nt,48.0*,1.0,112.0,87.0,2.8
CN(C)c1nc(-c2cn(CCC#N)c3ccccc23)cs1,-4.0,3.8,-6.0,97.0,-15.0*,6.6
Cc1ccc(-n2cnc3scc(-c4cccs4)c3c2=O)cc1,-4.0,-3.9,-7.0,89.0,106.0,7.9
CN(C)CCOc1ccccc1Cc1ccccc1,4.4,-15.3,-2.0,78.0,-18.0*,17.8
CCC(OC(=O)c1nsc(Cl)c1Cl)C(=O)NC(C)(C)C (stereo unspecified),3.8,8.0,18.0,104.0,12.0*,-6.8
O=S(=O)(c1ccccc1)c1nnn2c1nc(NC1CCN(Cc3ccccc3)CC1)c1ccccc12,1.3,-0.6,32.0*,102.0,146.0*,24.6
COc1ccc2c(Cl)c(C(=O)N/N=C/c3c(C)[nH]c4ccccc34)sc2c1,-26.1,19.9,22.0,96.0,48.0*[inhibitor],1.7
CC(=O)Nc1ccc(/C=C/c2noc(-c3ccccc3O)n2)cc1,1.1,-4.1,0.0,106.0,104.0,4.4
O=C(NNC(=O)c1cccnc1SCc1cccc([N+](=O)[O-])c1)c1ccc(F)cc1,6.3,8.4,-1.0,107.0,104.0,-8.2
COc1ccc(C(=O)N[C@H](C(=O)Nc2nc3c(s2)CCCC3)C(C)C)cc1,-2.8,-0.7,-2.0,96.0,96.0,11.3
CCC1CCCCN1CCCNC(=O)CS(=O)(=O)Cc1nc(-c2cccc(OC)c2)oc1C (stereo unspecified),-2.4,9.4,17.0,109.0,140.0*,0.3
COCCn1nnnc1C(c1cccs1)N1CCN(c2nc3ccccc3s2)CC1 (stereo unspecified),25.1,50.3*,6.0,108.0,106.0,5.0
C/C(=C\C(=O)c1cccnc1)Nc1ccc(O)cc1,-3.0,81.0*,-4.0,97.0,97.0,-8.9
Cc1nn(C(C)C(=O)NC2CCCCC2)c(=O)c2nn(-c3ccccc3)c(C)c12 (stereo unspecified),-8.8,5.2,5.0,109.0,109.0,0.4
COc1ccccc1N1CCN(C(=O)C2C3C=CC4(CN(Cc5ccccc5Cl)C(=O)C24)O3)CC1 (stereo unspecified),-5.5,21.5,-2.0,82.0*[inhibitor],86.0,7.3
CN(C)CCC(O)c1ccccc1 (stereo unspecified),4.3,-0.2,2.0,93.0,-4.0*,-3.3
CCOc1ccc(N(C(=O)c2snc(C(N)=O)c2N)C(C(=O)NCC2CCCO2)c2ccco2)cc1 (stereo unspecified),-4.4,5.1,3.0,101.0,102.0,79.1*
O=C(NCCNC(=O)c1ccccc1F)c1ccco1,6.5,8.3,-25.0,0.0*[inhibitor],-12.0*[inhibitor],-0.7
